We go through ten compounds from PubChem BioAssay (EPA / NIEHS).

Active and inactive are the calls of the source. How the source made its calls: active means hit-call score of the fitted dose curve at least 0.9, where 1 is the maximum; inactive means score below 0.9.

This assay in a line: Tanguay_ZF_120hpf_CRAN: Oregon State University Tanguay Lab 120 Hour Post-fertilization zebrafish Assay for Craniofacial Malformation (AID 2284397). The protocol:
Tanguay_ZF_120hpf is a whole embryo, multiplexed endpoint assay using zebrafish larvae exposed for 120 hours post fertilization on a 96-well plate.Tanguay_ZF_120hpf_CRAN is one of one assay component(s) measured or calculated from the Tanguay_ZF_120hpf assay. It is designed to make measurements of zebrafish development as detected with brightfield microscopy of developing zebrafish embryos.Data from the assay component Tanguay_ZF_120hpf_CRAN was analyzed into 1 assay endpoints. This assay endpoint, Tanguay_ZF_120hpf_CRAN, was analyzed in the positive analysis fitting direction relative to DMSO as the negative control and baseline of activity. Using a type of morphology reporter, gain-of-signal activity can be used to understand changes in developmentals as they relate to the whole embryo. To generalize the intended target to other relatable targets, this assay endpoint is annotated to the zebrafish development intended target family, where the subfamily is craniofacial morphogenesis.
Zebrafish husbandry: Tropical 5D wild-type adult zebrafish were housed in at an approximate density of 1000 per 100 gallon tank at the Sinnhuber Aquatic Research Laboratory, Oregon State University, Corvallis, OR. Each tank was kept at standard laboratory conditions of 28C on a 14-h light/10-h dark photoperiod in fish water consisting of reverse osmosis water supplemented with a commercially available salt (Instant Ocean). Spawning funnels were placed into the tanks the night prior, and embryos were collected and staged. To increase bioavailability, the chorion was enzymatically removed using pronase (63.6mg/ml, >/= 3.5U/mg, Sigma-Aldrich: P5147) at 4 hours post fertilization (hpf) using a custom automated dechorionator.Chemical exposures: Six hpf dechorionated embryos were placed 1 embryo per well in a 96-well plate prefilled with 90 ul of EM using automated embryo placement systems (AEPS). Ten microliters of each row of dilution plate 2 was added to 2 exposure plates. The final DMSO concentration used was 0.64% (vol/vol). Thirty-two embryos were also exposed to 5uM trimethyltin chloride (positive control). Plates were sealed to prevent evaporation and foil covered to reduce light exposure and kept in a 28C incubator. Embryos were statically exposed until 120 hpf. At 24 hpf, embryos were assessed for photomotor response using a custom photomotor response analysis tool (PRAT) and for developmental toxicity endpoints (MO24: mortality at 24 hpf, DP: developmental progression, SM: spontaneous movement, and NC: notochord distortion). At 120 hpf, locomotor activity was measured using Viewpoint Zebralab and assessed for 13 endpoints. Zebrafish acquisition and analysis program (ZAAP), a custom program designed to inventory, acquire, and manage zebrafish data, was used to collect developmental endpoints as either present or absent (i.e., binary responses were recorded). If mortality occurred for an embryo (at either 24 or 120 hpf), the non-mortality endpoints were not measured.
In the case of `OCCC(F)(F)C(F)(F)C(F)(F)C(F)(F)F`, the outcome was inactive. The same measure, in the same setting: the value for `O=S(=O)(O)CCC(F)(F)C(F)(F)C(F)(F)C(F)(F)C(F)(F)C(F)(F)F` was “inactive”. As for `OC(O)(C(F)C(O)(O)C(F)(F)F)C(F)(F)F`, the concentration at half-maximal activity (AC50) (as a rule, the concentration at which the activity in the assay is half-maximal) is 42.2 µM (active).

With `C[Si](C)(C)C(F)(F)C(F)(F)C(F)(F)F`, the call was inactive. As for `FC(F)=C(F)C(F)(F)C(F)(F)C(F)(F)C(F)(F)C(F)(F)C(F)(F)F`, the result was inactive. With `FC(F)C(F)(F)COCC1CO1` (stereo not given), the call was inactive. `NCC(F)(F)C(F)(F)C(F)(F)C(F)(F)F`: the outcome was inactive.

On to `FC(F)(F)COC(OCC(F)(F)F)OCC(F)(F)F`, for which the compound was classed as inactive. Turning to `O=C(Cl)C(F)(F)C(F)(F)C(F)(F)C(=O)Cl`, the compound was called inactive. Turning to `FC(F)(F)C(F)(F)C(F)(F)C(F)(F)C(F)(F)C(F)(F)I`, the compound was called inactive.
